Data as given in PubChem BioAssay (EPA / NIEHS).
Active and inactive are the calls of the source. Rule for the calls: active = hit-call score of the fitted dose curve at least 0.9, where 1 is the maximum; inactive = score below 0.9.

Tests used:
[1] = ATG_ISRE_CIS: Attagene CIS-FACTORIAL HepG2 Assay for human Interferon Regulatory Factor 1 (IRF1) binding to an Interferon-Stimulated Response Element (ISRE) (AID 2282948); conditions: HepG2 ISRE cis-reporter (Attagene), mRNA transcription readout; actives raise or lower the signal
Procedure, shortened: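 Multiplexed mRNA reporter readout in human liver HepG2 cells: cis-element-driven reporters transfected, compound added for 24 h, transcripts amplified, fluorescently labelled and sized by capillary electrophoresis; curve fitting bidirectional against DMSO.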

[2] = ATG_M_32_CIS: Attagene CIS-FACTORIAL HepG2 Assay for M32 Transcription Factor (Internal Marker) (AID 2282949); conditions: HepG2 Attagene cis-factorial M32 reporter, mRNA; actives raise or lower the signal;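 note: background control marker of the multiplexed CIS panel rather than a real target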
Procedure, shortened: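 Transient MRTU transfection of HepG2; 24 h compound treatment; TriZol RNA, oligo(dT) RT, reporter PCR, 6-FAM primer extension, HpaI cut, CE. Gain/loss of signal vs DMSO.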

[3] = ATG_M_06_CIS: Attagene CIS-FACTORIAL HepG2 Assay for M06 Transcription Factor (Internal Marker) (AID 2282950); conditions: HepG2 Attagene CIS-FACTORIAL M06 internal marker reporter; actives raise or lower the signal
Procedure, shortened: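 Cells (HepG2, transiently carrying cis-driven reporter units) receive chemical for 24 h before RNA isolation. Reporter cDNA is PCR-amplified, FAM-labelled by primer extension, HpaI-digested and sized on a capillary analyser.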

[4] = target: Hypoxia-inducible factor 1-alpha (Homo sapiens) (UniProt Q16665); experiment: ATG_HIF1a_CIS: Attagene CIS-FACTORIAL HepG2 Assay for human Hypoxia Inducible Factor 1 (HIF1A) (AID 2282951); conditions: HepG2 Attagene cis-factorial HIF1a reporter transcription; actives raise or lower the signal
Chain of Hypoxia-inducible factor 1-alpha (Homo sapiens) (Q16665 whole entry, looked up): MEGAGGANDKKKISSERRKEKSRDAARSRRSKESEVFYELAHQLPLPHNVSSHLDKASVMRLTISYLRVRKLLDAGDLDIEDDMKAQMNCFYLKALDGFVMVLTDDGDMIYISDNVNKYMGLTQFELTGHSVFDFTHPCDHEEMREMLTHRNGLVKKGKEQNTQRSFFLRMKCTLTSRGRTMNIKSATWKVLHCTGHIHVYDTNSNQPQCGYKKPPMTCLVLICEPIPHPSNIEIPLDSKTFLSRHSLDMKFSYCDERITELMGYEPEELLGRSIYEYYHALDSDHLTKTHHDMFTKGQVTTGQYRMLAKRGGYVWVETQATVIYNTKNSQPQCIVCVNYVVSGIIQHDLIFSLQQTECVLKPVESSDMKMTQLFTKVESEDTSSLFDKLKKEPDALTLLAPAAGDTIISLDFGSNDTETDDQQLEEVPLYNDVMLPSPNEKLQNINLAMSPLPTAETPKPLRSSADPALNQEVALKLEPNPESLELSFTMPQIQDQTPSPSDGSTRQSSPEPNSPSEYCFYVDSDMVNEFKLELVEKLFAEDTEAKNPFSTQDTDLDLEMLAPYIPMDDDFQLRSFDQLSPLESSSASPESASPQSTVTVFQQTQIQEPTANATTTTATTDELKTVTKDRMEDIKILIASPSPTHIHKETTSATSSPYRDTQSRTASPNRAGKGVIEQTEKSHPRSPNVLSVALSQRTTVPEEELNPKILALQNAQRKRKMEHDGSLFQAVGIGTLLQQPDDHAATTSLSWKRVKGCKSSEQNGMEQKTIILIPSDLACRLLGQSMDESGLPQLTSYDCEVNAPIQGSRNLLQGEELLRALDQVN
Procedure, shortened: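 Endogenous-TF cis reporter readout, human HepG2 cells, 24 h incubation; mRNA detected via RT-PCR and capillary electrophoresis fluorescence; DMSO-normalised bidirectional fitting.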

[5] = target: Hepatocyte nuclear factor 6 (Homo sapiens) (UniProt Q9UBC0); experiment: ATG_HNF6_CIS: Attagene CIS-FACTORIAL HepG2 Assay for human Hepatocyte Nuclear Factor 6 (HNF6) (AID 2282952); conditions: HepG2 Attagene cis-factorial HNF6 reporter transcription; actives raise or lower the signal
Chain of Hepatocyte nuclear factor 6 (Homo sapiens) (Q9UBC0 whole entry, looked up): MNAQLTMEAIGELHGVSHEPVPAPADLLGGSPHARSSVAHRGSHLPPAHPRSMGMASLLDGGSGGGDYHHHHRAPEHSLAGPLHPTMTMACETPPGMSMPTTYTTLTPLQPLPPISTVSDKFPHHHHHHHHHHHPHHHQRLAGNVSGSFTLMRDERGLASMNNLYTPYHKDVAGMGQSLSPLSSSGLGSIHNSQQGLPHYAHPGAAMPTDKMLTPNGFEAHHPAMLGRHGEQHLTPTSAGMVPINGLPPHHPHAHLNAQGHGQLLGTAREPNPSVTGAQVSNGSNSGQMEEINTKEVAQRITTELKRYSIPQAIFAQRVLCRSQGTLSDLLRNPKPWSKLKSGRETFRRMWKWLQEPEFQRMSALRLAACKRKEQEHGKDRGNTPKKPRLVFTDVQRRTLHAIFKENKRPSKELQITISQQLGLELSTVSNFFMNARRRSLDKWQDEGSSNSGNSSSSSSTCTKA
Procedure, shortened: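 Endogenous transcription factor activity in human HepG2 liver cells was captured through cis-regulated reporter constructs. After 24 h treatment, reporter mRNA was measured by RT-PCR with capillary electrophoresis, and activity was fitted in both directions relative to DMSO.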

[6] = target: Heat shock factor protein 1 (Homo sapiens) (UniProt Q00613); experiment: ATG_HSE_CIS: Attagene CIS-FACTORIAL HepG2 Assay for human Heat Shock Transcription Factor 1 (HSE) (AID 2282953); conditions: HepG2 HSE cis-reporter, Attagene RNA transcription; actives raise or lower the signal
Chain of Heat shock factor protein 1 (Homo sapiens) (Q00613 whole entry, looked up): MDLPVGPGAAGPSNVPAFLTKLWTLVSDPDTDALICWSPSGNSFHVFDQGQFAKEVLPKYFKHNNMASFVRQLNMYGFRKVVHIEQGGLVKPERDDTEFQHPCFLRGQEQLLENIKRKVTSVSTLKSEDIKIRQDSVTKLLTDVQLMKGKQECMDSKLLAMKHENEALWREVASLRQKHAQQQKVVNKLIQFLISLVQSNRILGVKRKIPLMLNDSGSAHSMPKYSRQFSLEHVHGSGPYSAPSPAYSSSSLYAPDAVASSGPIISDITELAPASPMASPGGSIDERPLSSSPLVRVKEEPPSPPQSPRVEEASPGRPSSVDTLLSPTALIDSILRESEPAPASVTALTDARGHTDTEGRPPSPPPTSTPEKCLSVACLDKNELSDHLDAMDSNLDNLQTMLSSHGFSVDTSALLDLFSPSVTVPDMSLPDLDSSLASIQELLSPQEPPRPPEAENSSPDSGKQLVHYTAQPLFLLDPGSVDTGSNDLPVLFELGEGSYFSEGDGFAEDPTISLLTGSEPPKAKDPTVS
Procedure, shortened: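 Liver-derived HepG2 cells carry transiently introduced multiple reporter units governed by cis promoters. Reporter RNA measured 24 h post-dose through reverse transcription, PCR amplification, fluorescent labelling and capillary electrophoresis, normalised to DMSO.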

[7] = ATG_MRE_CIS: Attagene CIS-FACTORIAL HepG2 Assay for human Metal Responsive Element (MRE) (AID 2282954); conditions: HepG2 MRE cis-reporter transcription, Attagene multiplex; actives raise or lower the signal
Procedure, shortened: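 RT-PCR/capillary electrophoresis readout of reporter mRNA, 24 h post-dosing, in HepG2 cells transfected with multiplexed cis-regulated reporter constructs. Gain or loss of signal fitted bidirectionally against DMSO baseline.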

[8] = ATG_PBREM_CIS: Attagene CIS-FACTORIAL HepG2 Assay for human Phenobarbital-responsive Enhancer Module (PBREM) (AID 2282955); conditions: HepG2 PBREM cis-reporter, Attagene multiplexed transcription; actives raise or lower the signal
Procedure, shortened: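 Readout: reporter mRNA, fluorescent RT-PCR fragments separated by capillary electrophoresis. System: HepG2 transiently transfected with cis-regulated reporter units. Exposure: 24 h. Analysis: bidirectional, DMSO baseline.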

[9] = target: Paired box protein Pax-6 (Homo sapiens) (UniProt P26367); experiment: ATG_Pax6_CIS: Attagene CIS-FACTORIAL HepG2 Assay for human Paired Box 6 (PAX6) (AID 2282956); conditions: HepG2 CIS-FACTORIAL PAX6 reporter transcription, RNA readout; actives raise or lower the signal
Chain of Paired box protein Pax-6 (Homo sapiens) (P26367 whole entry, looked up): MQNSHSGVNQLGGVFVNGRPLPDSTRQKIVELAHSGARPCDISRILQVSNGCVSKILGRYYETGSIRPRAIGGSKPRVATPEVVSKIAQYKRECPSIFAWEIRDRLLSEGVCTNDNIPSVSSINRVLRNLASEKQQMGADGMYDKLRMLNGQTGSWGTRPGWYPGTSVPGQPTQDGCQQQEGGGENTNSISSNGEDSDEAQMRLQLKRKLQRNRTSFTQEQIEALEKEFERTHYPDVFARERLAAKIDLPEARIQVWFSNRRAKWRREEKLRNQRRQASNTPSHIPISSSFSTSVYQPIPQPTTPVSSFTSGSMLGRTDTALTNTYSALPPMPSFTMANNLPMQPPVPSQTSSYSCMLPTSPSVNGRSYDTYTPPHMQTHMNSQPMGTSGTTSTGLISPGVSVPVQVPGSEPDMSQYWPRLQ
Procedure, shortened: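 Fluorescent RT-PCR products separated by capillary electrophoresis report PAX6-linked promoter mRNA in HepG2 cells 24 h post-dose. Curves fitted bidirectionally, DMSO as negative control.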

[10] = ATG_PXRE_CIS: Attagene CIS-FACTORIAL HepG2 Assay for human Pregnane X Receptor Element (PXRE) (AID 2282957); conditions: HepG2 Attagene CIS-FACTORIAL PXRE reporter, mRNA; actives raise or lower the signal
Procedure, shortened: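 Endogenous transcription factor activity in HepG2 was gauged through induction of reporter mRNA driven by a cis-regulating promoter element, sampled 24 h post-treatment. Activity was fitted in both directions against DMSO negative control.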

[11] = ATG_PPRE_CIS: Attagene CIS-FACTORIAL HepG2 Assay for human Peroxisome Proliferator-activated Response Element (PPRE) (AID 2282958); conditions: HepG2 PPRE cis-element reporter, Attagene transcription factor profiling; actives raise or lower the signal
Procedure, shortened: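 After human HepG2 hepatoma cells were transiently transfected with cis-promoter reporter constructs, they were exposed to test chemicals for 24 hours. Reporter RNA was then reverse-transcribed, PCR-amplified, FAM-labeled, HpaI-digested and quantified by capillary electrophoresis.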

[12] = ATG_RORE_CIS: Attagene CIS-FACTORIAL HepG2 Assay for human RAR-related Orphan Receptor Element (RORE) (AID 2282959); conditions: HepG2 Attagene cis-factorial RORE reporter, mRNA; actives raise or lower the signal
Procedure, shortened: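 Measured here: transcript induction of a cis-regulated reporter in HepG2 cells transiently transfected via FuGene 6. After 24 h, RNA was processed by RT-PCR and fluorescent capillary electrophoresis; DMSO defined baseline activity.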

[13] = ATG_Sox_CIS: Attagene CIS-FACTORIAL HepG2 Assay for human SRY-box transcription factor (SOX) (AID 2282960); conditions: HepG2 Attagene cis-factorial SOX reporter, mRNA; actives raise or lower the signal
Procedure, shortened: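 Using transiently transfected HepG2 cells, reporter transcription driven by cis elements was assessed 24 h after dosing. Signal was fluorescence of capillary-separated RT-PCR products, with DMSO defining baseline activity.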

[14] = target: Transcription factor Sp1 (Homo sapiens) (UniProt P08047); experiment: ATG_Sp1_CIS: Attagene CIS-FACTORIAL HepG2 Assay for human Specificity Protein 1 (Sp1) (AID 2282961); conditions: HepG2 Sp1 cis-reporter transcription, actives raise or lower the signal
Chain of Transcription factor Sp1 (Homo sapiens) (P08047 whole entry, looked up): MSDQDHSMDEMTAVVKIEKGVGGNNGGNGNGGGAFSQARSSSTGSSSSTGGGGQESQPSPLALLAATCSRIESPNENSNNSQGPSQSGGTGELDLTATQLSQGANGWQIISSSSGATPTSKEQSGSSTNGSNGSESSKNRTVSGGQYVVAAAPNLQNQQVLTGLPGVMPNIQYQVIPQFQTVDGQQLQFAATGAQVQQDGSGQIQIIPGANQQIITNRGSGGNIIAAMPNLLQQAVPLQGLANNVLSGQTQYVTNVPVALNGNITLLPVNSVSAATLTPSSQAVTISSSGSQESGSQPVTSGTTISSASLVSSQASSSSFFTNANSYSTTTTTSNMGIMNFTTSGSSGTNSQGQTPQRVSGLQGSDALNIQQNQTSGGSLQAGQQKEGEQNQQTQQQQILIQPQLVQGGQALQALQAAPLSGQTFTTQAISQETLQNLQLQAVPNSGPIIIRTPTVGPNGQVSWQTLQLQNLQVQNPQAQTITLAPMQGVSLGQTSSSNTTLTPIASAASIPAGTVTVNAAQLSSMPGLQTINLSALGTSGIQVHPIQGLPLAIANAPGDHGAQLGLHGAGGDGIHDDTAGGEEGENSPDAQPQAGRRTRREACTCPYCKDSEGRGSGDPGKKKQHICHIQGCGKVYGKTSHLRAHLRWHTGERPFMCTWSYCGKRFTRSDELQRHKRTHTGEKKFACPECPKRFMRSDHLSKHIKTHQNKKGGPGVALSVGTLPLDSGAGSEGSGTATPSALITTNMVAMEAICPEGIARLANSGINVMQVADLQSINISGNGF
Procedure, shortened: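 After transient transfection of HepG2 cells with cis-promoter reporter units and 24 h chemical treatment, reporter transcripts were quantified by RT-PCR and capillary electrophoresis fluorescence. Gain- and loss-of-signal fitted against DMSO.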

[15] = ATG_SREBP_CIS: Attagene CIS-FACTORIAL HepG2 Assay for human Sterol Regulatory Element Binding (SREBP) (AID 2282962); conditions: HepG2 Attagene cis-factorial SREBP reporter, mRNA; actives raise or lower the signal
Procedure, shortened: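 Endogenous factor activity is measured in HepG2 through multiplexed reporter units under cis-element control. Following a 24 h incubation, reporter transcripts are reverse-transcribed, PCR-amplified and sized by capillary electrophoresis; activity is fitted in both directions relative to DMSO.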

[16] = target: Signal transducer and activator of transcription 3 (Homo sapiens) (UniProt P40763); experiment: ATG_STAT3_CIS: Attagene CIS-FACTORIAL HepG2 Assay for human Signal Transducer and Activator of Transcription 3 (STAT3) (AID 2282963); conditions: HepG2, Attagene cis-factorial STAT3 reporter transcription; actives raise or lower the signal
Chain of Signal transducer and activator of transcription 3 (Homo sapiens) (P40763 whole entry, looked up, the tested form may be a part): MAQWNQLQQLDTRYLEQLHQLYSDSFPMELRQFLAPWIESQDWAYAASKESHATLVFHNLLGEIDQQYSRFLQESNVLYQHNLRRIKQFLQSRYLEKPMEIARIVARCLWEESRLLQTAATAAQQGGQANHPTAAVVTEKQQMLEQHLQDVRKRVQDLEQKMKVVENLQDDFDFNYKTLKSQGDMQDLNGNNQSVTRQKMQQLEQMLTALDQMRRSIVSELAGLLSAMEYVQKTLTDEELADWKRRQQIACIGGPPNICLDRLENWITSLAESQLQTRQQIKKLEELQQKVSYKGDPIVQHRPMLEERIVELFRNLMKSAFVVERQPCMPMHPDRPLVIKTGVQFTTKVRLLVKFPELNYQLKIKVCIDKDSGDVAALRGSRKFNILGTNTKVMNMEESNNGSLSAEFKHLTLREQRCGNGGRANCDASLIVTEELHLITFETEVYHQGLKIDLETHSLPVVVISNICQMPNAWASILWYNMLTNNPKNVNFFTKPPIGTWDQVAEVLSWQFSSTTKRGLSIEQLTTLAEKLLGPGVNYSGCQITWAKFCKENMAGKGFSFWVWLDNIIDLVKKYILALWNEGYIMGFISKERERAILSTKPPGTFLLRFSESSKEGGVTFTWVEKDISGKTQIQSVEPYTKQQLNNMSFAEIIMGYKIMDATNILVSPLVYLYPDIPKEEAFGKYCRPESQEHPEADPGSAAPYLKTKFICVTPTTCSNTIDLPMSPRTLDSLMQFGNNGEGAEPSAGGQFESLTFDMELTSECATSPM
Procedure, shortened: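 Readout: fluorescent reporter mRNA fragments resolved by capillary electrophoresis. Setup: HepG2 transfected with MRTUs reporting endogenous transcription-factor activity, dosed 24 h. Gain or loss of signal fitted bidirectionally against DMSO control.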

[17] = ATG_TA_CIS: Attagene CIS-FACTORIAL HepG2 Assay for human TA Basal Promoter (AID 2282964); conditions: HepG2 Attagene CIS-factorial TA basal promoter reporter; actives raise or lower the signal
Procedure, shortened: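 Background internal-marker endpoint from a 52-component HepG2 cis-reporter panel. Cells treated 24 h; reporter transcripts quantified via RT-PCR and CE fluorescence against DMSO baseline.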

[18] = ATG_TCF_b_cat_CIS: Attagene CIS-FACTORIAL HepG2 Assay for human T-Cell-Factor with beta-catenin (TCF/b-cat) (AID 2282965); conditions: HepG2 TCF/beta-catenin cis-reporter transcription, actives raise or lower the signal
Procedure, shortened: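 HepG2, transient MRTU transfection, cis-element-driven reporters (endogenous TFs). 24 h compound exposure. Readout: reporter mRNA by RT-PCR + 6-FAM primer extension, HpaI digest, capillary electrophoresis. Gain/loss fit vs DMSO baseline.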

[19] = ATG_TAL_CIS: Attagene CIS-FACTORIAL HepG2 Assay for human TAL Basal Promoter (AID 2282966); conditions: HepG2 Attagene cis-factorial TAL promoter reporter; actives raise or lower the signal;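 note: background control endpoint measuring basal TAL promoter reporter mRNA not a specific factor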
Procedure, shortened: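 Endogenous transcription-factor activity is sensed in HepG2 cells through transfected cis-promoter reporter constructs. After 24 h dosing, reporter transcripts are quantified by RT-PCR and capillary electrophoresis. Gain or loss of signal is fitted relative to DMSO.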

[20] = ATG_GRE_CIS: Attagene CIS-FACTORIAL HepG2 Assay for human Glucocorticoid Response Elements (GRE) (AID 2282947); conditions: HepG2 GRE cis-reporter, Attagene multiplex mRNA; actives raise or lower the signal
Procedure, shortened: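 Read-out: fluorescent reporter-transcript fragments separated by capillary electrophoresis after RT-PCR. Transiently transfected HepG2 cells carrying cis-element-driven reporter units were dosed for 24 h; gain or loss of signal fitted against DMSO control.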

Measured: AC50

O=C(O)C1(C(=O)Nc2ccc(Cl)cc2Cl)CC1
inactive: [1] | [2] | [3] | [4] | [5] | [6] | [7] | [8] | [9] | [12] | [13] | [14] | [15] | [16] | [17] | [18] | [19]
active: [10] 69.7 µM | [11] 13.7 µM

S=C([S-])NCCNC(=S)[S-].[Mn+2]
inactive: [20] | [1] | [3] | [4] | [5] | [6] | [7] | [9] | [10] | [12] | [13] | [14] | [15] | [17] | [18]

CCOC(=O)NCCOc1ccc(Oc2ccccc2)cc1
inactive: [1] | [2] | [3] | [5] | [13] | [14] | [15] | [17] | [18] | [19]
active: [4] 86 µM | [6] 78.1 µM | [7] 66.2 µM | [8] 50 µM | [10] 10 µM | [11] 8.06 µM | [12] 13.3 µM

Oc1ccc(C(c2ccc(O)cc2)C(Cl)(Cl)Cl)cc1
active: [10] 0.498 µM
inactive: [20] | [1] | [3] | [4] | [5] | [6] | [7] | [12] | [13] | [14] | [15] | [16] | [17] | [18]

COC(=O)c1c(Cl)nn(C)c1S(=O)(=O)NC(=O)Nc1nc(OC)cc(OC)n1
inactive: [20] | [1] | [3] | [4] | [5] | [6] | [7] | [8] | [10] | [11] | [12] | [13] | [14] | [15] | [16] | [17] | [18]
